Records with an inconclusive call do not appear. Calls of active or inactive are those of the source.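 How the source made its calls, unless noted: active means response below a set limit, under 55% cells CD8-positive and vesicle-bound, and CD8 cells' 90th-percentile brightness under 279; inactive means the rest.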

Test [1] can be described thus: rapamycin-like changes in RPL19A-GFP expression – cell-based, S. cerevisiae, multiplex flow cytometry, primary screen (AID 1862; in the data active means percent of DMSO control GFP below about 86%;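 further: lower values mimic rapamycin by blocking the RPL19A rise seen in DMSO cells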). Particulars: S. cerevisiae RPL19A-GFP strain, flow cytometry fluorescence, 3 h; at 10 µM; stronger effect = lower value.
Test [2] in a line: TOR pathway GLN3 branch reporter MEP2-GFP changes – S. cerevisiae, multiplex flow cytometry, primary screen (AID 1867;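 active means GFP response, as percent of the DMSO control, above the screen-wide mean plus 3 SD, about 139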;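 further: median GFP channel fluorescence of barcode-gated MEP2-GFP cells measured by flow cytometry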). Conditions: S. cerevisiae MEP2-GFP strain, 3 h, at 10 µM, stronger effect = higher value, 100% means same as DMSO wells.
Test [3] can be described thus: TOR pathway RTG branch CIT2 reporter changes – S. cerevisiae, GFP fusion, multiplex flow cytometry, primary screen (AID 1870;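 active means percent response above a set limit, the screen-wide mean plus 3 SD, cut at about 130% in these data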;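 further: barcoded CIT2-GFP strain pooled with four other GFP strains with rapamycin as positive control; median GFP fluorescence per well over plate mean of DMSO wells so 100% = DMSO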). Particulars: S. cerevisiae CIT2-GFP expression, 3 h, at 10 µM, stronger effect = higher value. For orientation: Flow cytometry measures light scatter and fluorescence of single cells or particles in a stream.
A short description of test [4]: TOR pathway LAP4-GFP level changes – S. cerevisiae, multiplex flow cytometry, primary screen (AID 1873;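 active means GFP signal, as percent of the solvent control, above the screen mean plus 3 SD, about 149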). Conditions: S. cerevisiae LAP4-GFP expression, 3 h, at 10 µM, stronger effect = higher value.
Test [5] in a line: yeast AGP1-GFP level changes, GLN3 branch – cell-based, multiplex flow cytometry, S. cerevisiae, primary screen (AID 1887;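 active means GFP signal above the screen-wide mean plus 3 SD, that is over about 124.5% of the solvent control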;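 further: AGP1-GFP fusion strain of S. cerevisiae within a five-strain barcoded multiplex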). Conditions: 3 h, at 10 µM, stronger effect = higher value.
Test [6] can be described thus: reduced mouse 2C T cell binding to pMHC/ICAM-1 vesicles – MLPCN validation set, flow cytometry, LFA-1/ICAM-1 modulator project, pilot screen (AID 2523).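 On vesicle binding response: mean PE anti-B7-1 fluorescence of CD8+ cells relative to row control; 100% = QL9-loaded vesicles with DMSO vehicle in the same plate row.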 Conditions: 2C mouse CD8+ T cells, at 7 µM, stronger effect = lower value; double positive events: measured here: CD8+/vesicle+ event percentage.
Test [7] concerns the target Integrin beta-1 (Homo sapiens) + Integrin alpha-4 (Homo sapiens) (UniProt P13612+P05556). The experiment in a line: alpha4beta1 integrin LIBS antibody binding reduction – U937 cells, HUTS-21 mAb, flow cytometry, validation set, VLA-4 allosteric modulator project, pilot screen (AID 2674;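 active means inhibition above 50%, about 3 SD of the validation set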;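 further: antibody binding induced by the VLA-4 ligand LDV present at three times its Kd; 0% = LDV ligand with antibody and no compound and 100% = antibody without LDV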). Conditions: HUTS-21 LIBS mAb binding, at 6.7 µM, stronger effect = higher value, binding induced by LDV ligand.

The nature of test [8]: calorie-restriction mimetic ROS inhibitors, yeast – validation compound set, pilot screen (AID 2706;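 active means superoxide response below 65% of plate, a cut near 3 SD across the whole screen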;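 further: yeast exposed to compound for one week at 30 degrees C before staining; 100% = mean of all compound wells on the same plate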). Particulars: S. cerevisiae aging, superoxide DHE fluorescence; at 10 µM; stronger effect = lower value.
Test [9] deals with Beta-adrenergic receptor kinase 1 (Homo sapiens) (UniProt P25098). The experiment in a line: GRK2 binders displacing RNA aptamer, biochemical, validation, human GRK2, bead flow cytometry (AID 488806;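 active means aptamer binding inhibition above 30%, about 3 SD of noise from non-fluorescent compounds; inactive means inhibition at or below 30%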). Particulars: bead-bound GRK2, FAM-aptamer displacement, at 10 µM, stronger effect = higher value.
Sequence of Beta-adrenergic receptor kinase 1 (Homo sapiens) (P25098 whole entry, looked up): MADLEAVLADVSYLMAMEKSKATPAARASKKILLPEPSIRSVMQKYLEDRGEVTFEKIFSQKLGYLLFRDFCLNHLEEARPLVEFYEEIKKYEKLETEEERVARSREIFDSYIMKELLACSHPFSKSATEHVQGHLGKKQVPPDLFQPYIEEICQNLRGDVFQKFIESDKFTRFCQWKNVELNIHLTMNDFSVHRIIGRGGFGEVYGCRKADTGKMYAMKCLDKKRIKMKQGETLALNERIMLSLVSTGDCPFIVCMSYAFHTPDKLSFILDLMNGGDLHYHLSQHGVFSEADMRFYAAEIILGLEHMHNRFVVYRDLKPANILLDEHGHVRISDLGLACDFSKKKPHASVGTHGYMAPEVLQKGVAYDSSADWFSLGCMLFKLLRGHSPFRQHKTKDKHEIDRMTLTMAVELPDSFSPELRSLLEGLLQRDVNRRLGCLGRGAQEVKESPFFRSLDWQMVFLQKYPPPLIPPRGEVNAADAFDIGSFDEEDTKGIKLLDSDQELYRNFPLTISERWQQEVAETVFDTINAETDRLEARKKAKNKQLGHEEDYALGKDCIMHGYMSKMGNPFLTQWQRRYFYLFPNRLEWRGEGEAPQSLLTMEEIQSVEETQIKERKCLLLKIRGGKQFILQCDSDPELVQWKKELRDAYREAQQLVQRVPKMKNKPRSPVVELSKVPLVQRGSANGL
In test [10] the target is Beta-2 adrenergic receptor (Homo sapiens) (UniProt P07550). The experiment in a line: agonist-induced loss of surface beta2AR – cell-based, FAP fluorogen, flow cytometry, validation set, pilot screen (AID 504459;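 active means percent response above 42, roughly 3 SD of non-fluorescent test compounds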;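 further: agonist-driven loss of surface beta2AR via internalization measured by FAP dye flow cytometry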). Conditions: Am2.2-beta2AR cells, at 10 µM, stronger effect = higher value.
Sequence of Beta-2 adrenergic receptor (Homo sapiens) (P07550 whole entry, looked up): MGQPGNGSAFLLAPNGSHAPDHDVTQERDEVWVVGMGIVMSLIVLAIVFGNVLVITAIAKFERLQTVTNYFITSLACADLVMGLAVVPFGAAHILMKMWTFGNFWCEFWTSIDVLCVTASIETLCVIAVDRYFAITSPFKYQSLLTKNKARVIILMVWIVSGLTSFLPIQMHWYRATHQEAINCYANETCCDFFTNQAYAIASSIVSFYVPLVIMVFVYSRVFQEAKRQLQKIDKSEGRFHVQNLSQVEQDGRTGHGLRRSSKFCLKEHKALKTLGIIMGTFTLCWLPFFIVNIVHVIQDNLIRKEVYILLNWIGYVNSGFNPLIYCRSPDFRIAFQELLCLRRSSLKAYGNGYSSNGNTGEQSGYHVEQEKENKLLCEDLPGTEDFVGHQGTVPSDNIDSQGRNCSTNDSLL
Test [11] has as its target AP-2 complex subunit beta (Homo sapiens) (UniProt P63010). The experiment in a line: beta-arrestin/AP2 interaction blockers – biochemical, validation set, GST-AP2 beads, flow cytometry, pilot screen (AID 504541;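 active means inhibition above 54%, about 3 SD of non-fluorescent compounds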;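 further: AP2 carries R879A mutation and is captured from E. coli lysate; bead-bound FITC arrestin peptide fluorescence measuring arrestin peptide binding to AP2; 0% = DMSO wells and 100% = excess unlabeled arrestin peptide control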). Particulars: FITC arrestin peptide, at 10 µM, stronger effect = higher value, AP2 beta2 appendage fragment, R879A mutant.
Test [12] in a line: cytosolic pH regulators acting via V-ATPase – S. cerevisiae, pHLuorin, HTS validation (AID 504600; in the data active means response above about 15%;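 further: plate controls were DMSO for no effect and reference compound for full effect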). Particulars: V-ATPase proton transport, at 10 µM, stronger effect = higher value.
Test [13] relates to anti-desmoglein-3 scFv antibody binding to human DSG3. The experiment in a line: blockers of pathogenic pemphigus antibody–desmoglein-3 binding – biochemical, validation compound set, bead-based, flow cytometry, pilot screen (AID 588368;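 active means binding below the plate cutoff, the plate median minus 3 SD, with a reading above zero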;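 further: signal is the median channel fluorescence of bead-bound GFP antibody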). Particulars: Protein G beads, DSG3-Fc, scFv-GFP binding, at 10 µM, stronger effect = lower value.
Test [14] can be described thus: Nile Red efflux blockade in pump-expressing yeast – validation compound set, multiplex, phenotypic, pilot screen (AID 588506;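 active means efflux inhibition above 0.42, the validation set average plus 4 SD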;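 further: Nile Red retained in cells so higher fluorescence means more efflux inhibition; 0 = negative control wells and 1 = enniatin B 25 µM full block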). Conditions: S. cerevisiae pump-expressing triplex, Nile Red efflux flow cytometry; at 10 µM; stronger effect = higher value; the pumps come from Candida albicans.
For test [15], the target named is ATP-binding cassette sub-family B member 6 (Homo sapiens) (UniProt Q9NP58). The experiment in a line: blockers of ABCB6-driven porphyrin uptake – K562-ABCB6 cells, flow cytometry, validation set, pilot screen (AID 588550;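 active means inhibition above the screen-wide mean plus 3 SD, about 51%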;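 further: 0% = DMSO wells and 100% = benzethonium chloride 70 µM positive control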). Conditions: K562-ABCB6 porphyrin accumulation, 1 h, at 10 µM, stronger effect = higher value.
Sequence of ATP-binding cassette sub-family B member 6 (Homo sapiens) (Q9NP58 whole entry, looked up): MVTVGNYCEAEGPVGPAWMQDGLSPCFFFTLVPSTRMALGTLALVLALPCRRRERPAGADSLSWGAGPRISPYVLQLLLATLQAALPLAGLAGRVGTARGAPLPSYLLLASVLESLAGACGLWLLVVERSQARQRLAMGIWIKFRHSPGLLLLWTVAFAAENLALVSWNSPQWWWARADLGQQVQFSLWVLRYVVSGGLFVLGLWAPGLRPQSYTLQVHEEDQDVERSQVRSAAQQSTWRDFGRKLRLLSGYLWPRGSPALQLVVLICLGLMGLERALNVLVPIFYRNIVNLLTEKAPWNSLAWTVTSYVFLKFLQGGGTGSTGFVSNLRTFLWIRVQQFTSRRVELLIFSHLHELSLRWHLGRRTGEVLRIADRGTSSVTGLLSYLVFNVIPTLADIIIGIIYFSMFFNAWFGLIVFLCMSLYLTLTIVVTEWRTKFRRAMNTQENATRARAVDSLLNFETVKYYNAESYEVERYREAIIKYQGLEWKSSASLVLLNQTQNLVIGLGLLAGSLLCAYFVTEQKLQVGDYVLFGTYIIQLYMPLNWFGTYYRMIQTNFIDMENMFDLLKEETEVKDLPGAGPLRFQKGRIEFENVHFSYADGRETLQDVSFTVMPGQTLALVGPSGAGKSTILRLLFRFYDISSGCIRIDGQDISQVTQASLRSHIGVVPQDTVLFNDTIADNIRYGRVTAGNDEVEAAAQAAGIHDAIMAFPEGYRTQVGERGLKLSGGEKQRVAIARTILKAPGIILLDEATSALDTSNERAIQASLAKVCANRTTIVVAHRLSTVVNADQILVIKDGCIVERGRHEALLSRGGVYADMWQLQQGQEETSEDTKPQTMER
Test [16] in a line: AML differentiation inducers, ER-HoxA9 marrow cells – cell-based, GFP/MAC1 double positive, flow cytometry, validation set, primary screen (AID 588685;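 active means differentiation response of at least 50%, scaled between solvent and reference control, from cells with both markers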;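 further: compound exposure lasts four days before antibody staining and flow analysis; 0% = DMSO wells and 100% = 5 µM fulvestrant positive control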). Conditions: stronger effect = higher value, normalized: vehicle 0, fulvestrant 100.

Sequence of AP-2 complex subunit beta (Homo sapiens) (P63010 whole entry, looked up, the tested form may be a part, one chain of several): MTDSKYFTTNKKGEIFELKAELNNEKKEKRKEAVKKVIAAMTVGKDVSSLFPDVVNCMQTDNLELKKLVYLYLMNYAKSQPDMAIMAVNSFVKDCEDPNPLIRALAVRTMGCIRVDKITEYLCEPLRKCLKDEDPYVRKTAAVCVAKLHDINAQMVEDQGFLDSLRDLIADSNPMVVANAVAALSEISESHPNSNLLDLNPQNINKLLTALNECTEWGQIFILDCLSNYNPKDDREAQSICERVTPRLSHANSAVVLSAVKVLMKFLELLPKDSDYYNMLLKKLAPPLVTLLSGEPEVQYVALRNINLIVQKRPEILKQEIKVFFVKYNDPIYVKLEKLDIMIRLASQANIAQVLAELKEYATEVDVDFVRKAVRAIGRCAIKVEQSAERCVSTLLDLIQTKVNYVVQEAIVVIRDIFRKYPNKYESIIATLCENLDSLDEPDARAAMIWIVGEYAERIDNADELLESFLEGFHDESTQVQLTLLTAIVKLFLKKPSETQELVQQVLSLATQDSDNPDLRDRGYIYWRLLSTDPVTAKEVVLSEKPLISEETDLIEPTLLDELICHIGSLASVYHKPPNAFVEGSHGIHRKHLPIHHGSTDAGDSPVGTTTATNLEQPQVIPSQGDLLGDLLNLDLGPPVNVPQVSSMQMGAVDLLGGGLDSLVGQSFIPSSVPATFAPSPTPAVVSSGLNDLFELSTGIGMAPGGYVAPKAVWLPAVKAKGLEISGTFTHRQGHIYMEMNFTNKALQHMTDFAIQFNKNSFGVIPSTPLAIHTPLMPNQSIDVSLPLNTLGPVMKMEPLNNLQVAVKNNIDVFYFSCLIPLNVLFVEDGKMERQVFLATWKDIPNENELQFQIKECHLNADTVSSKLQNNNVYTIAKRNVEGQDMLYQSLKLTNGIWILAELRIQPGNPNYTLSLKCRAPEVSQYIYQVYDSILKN
Sequence of Integrin beta-1 (Homo sapiens) + Integrin alpha-4 (Homo sapiens) (P05556 whole entry, looked up): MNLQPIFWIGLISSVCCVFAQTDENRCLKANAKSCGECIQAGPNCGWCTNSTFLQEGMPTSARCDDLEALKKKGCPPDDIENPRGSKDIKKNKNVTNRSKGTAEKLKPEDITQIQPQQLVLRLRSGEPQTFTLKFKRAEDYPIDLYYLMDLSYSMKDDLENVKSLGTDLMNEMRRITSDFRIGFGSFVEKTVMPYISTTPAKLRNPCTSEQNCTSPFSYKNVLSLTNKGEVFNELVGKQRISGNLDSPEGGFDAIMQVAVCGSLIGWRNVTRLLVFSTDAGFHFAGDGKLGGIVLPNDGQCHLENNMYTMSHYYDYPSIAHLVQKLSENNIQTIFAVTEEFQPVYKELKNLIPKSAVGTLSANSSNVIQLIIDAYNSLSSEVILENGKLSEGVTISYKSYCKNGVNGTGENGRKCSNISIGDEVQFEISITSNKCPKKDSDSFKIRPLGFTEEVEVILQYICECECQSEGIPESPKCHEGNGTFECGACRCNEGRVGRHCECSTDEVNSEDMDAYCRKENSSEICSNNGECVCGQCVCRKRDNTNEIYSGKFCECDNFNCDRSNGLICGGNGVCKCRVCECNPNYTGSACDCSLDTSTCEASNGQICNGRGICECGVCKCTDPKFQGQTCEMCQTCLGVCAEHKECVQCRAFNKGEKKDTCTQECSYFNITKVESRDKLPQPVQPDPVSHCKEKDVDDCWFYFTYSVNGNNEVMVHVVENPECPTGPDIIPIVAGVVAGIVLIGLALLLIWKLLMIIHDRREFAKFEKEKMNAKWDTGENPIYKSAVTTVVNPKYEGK
Sequence of Integrin beta-1 (Homo sapiens) + Integrin alpha-4 (Homo sapiens) (P13612 whole entry, looked up): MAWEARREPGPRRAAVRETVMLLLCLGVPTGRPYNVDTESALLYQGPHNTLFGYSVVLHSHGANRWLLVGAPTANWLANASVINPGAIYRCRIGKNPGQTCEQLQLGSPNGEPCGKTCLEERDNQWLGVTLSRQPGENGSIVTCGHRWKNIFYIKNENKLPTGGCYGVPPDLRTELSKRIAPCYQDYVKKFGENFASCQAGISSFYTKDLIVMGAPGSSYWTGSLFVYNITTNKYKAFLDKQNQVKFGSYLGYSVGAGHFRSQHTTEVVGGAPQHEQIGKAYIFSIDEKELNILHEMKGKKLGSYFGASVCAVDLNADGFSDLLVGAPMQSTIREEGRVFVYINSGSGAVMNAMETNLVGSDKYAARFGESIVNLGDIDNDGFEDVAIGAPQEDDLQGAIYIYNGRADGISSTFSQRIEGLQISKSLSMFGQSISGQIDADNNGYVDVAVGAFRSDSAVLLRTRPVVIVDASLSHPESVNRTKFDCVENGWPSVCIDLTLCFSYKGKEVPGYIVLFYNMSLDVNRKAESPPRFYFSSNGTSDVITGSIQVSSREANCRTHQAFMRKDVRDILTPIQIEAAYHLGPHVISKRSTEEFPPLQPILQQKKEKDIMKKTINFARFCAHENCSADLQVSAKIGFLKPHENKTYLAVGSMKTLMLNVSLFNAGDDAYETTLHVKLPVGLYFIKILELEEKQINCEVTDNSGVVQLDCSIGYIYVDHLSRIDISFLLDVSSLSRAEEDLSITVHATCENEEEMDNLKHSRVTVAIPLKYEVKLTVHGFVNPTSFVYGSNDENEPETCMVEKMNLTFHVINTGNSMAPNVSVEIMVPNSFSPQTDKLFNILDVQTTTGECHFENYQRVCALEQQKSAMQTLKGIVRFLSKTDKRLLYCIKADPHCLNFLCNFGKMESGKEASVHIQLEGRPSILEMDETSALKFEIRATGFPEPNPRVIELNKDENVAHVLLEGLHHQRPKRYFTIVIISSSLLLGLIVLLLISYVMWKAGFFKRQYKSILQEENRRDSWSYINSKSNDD

By inhibition is commonly meant the change of the read-out against control, counted positive when it falls. In the case of `CCc1ccc(CN(C)Cc2nc(Cc3ccccc3)no2)nc1`, the percent of DMSO control GFP in [1] was 105% (inactive). For the same compound, the GFP response vs DMSO in test [2] is 99.6% (inactive); in test [4] it was 112% (inactive). Further, the percent response of DMSO control in [3] was 103% (inactive). Besides, the GFP response, % of DMSO in test [5] is 112% (inactive). In test [6], the double positive events is 59.8%. Moreover, the vesicle binding response in test [6] is 160% (inactive). In addition, the results for the inhibition in test [7], in test [11] and in test [15] were 0.59% (inactive), 1.57% (inactive) and -5% (inactive), respectively. The superoxide response (% of plate) in test [8] was 101% (inactive). In addition, the aptamer binding inhibition in test [9] was 4% (inactive). Besides, the results for the response in test [10] and in [12] were -25% (inactive) and -11.6% (inactive), respectively. For the same compound, the binding (% of control) in [13] is 97.3% (inactive). For the same compound, in test [14], the efflux inhibition (fraction of control) is -0.04 (inactive). Also, the differentiation response in [16] was 14.7% (inactive).

Consider `COCCCN1C(=O)/C(=C\c2cccs2)C(C(=O)OC)=C1C`, for which the percent of DMSO control GFP in test [1] is 99.9% (inactive). For the same compound, the values for the GFP response vs DMSO in test [2] and in test [4] were 106% (inactive) and 120% (inactive), respectively. Also, the percent response of DMSO control in test [3] was 92.9% (inactive). For the same compound, the GFP response, % of DMSO in [5] is 99.4% (inactive). This compound yielded a double positive events in test [6] of 57.8%. Further, the vesicle binding response in [6] is 4220% (inactive). Further, the inhibition in test [7] is 6.4% (inactive); in test [11] it was -12% (inactive); in [15] it was 5% (inactive). In [8], the superoxide response (% of plate) is 113% (inactive). Besides, the aptamer binding inhibition in test [9] was 2% (inactive). Further, the response was -6.32% (inactive) in test [10] and 10.8% (inactive) in [12]. For the same compound, the binding (% of control) in test [13] is 102% (inactive). The efflux inhibition (fraction of control) in test [14] is -0.06 (inactive). In addition, in test [16], the differentiation response was -20% (inactive).

Regarding `CCOC(=O)C(=O)N1CCN(c2ccccc2OC)CC1`, in test [1], the percent of DMSO control GFP was 97.9% (inactive). In addition, the GFP response vs DMSO in [2] is 112% (inactive); in test [4], 94.8% (inactive). The percent response of DMSO control in test [3] is 98.6% (inactive). In test [5], the GFP response, % of DMSO is 104% (inactive). In addition, the double positive events in [6] was 64.7%. Moreover, the vesicle binding response in test [6] is 175% (inactive). Also, the inhibition was -9.13% (inactive) in [7], 14.2% (inactive) in [11] and 7% (inactive) in [15]. The superoxide response (% of plate) in test [8] was 98% (inactive). Also, the aptamer binding inhibition in [9] is 3% (inactive). Also, the response in test [10] was 3.6% (inactive); in [12] it was -4.83% (inactive). In addition, the binding (% of control) in test [13] is 102% (inactive). Moreover, in [14], the efflux inhibition (fraction of control) is -0.125 (inactive). In addition, in test [16], the differentiation response is -8.96% (inactive).

On to `O=C(CC1(O)C(=O)Nc2ccccc21)c1ccccc1O` (stereo not drawn), for which the percent of DMSO control GFP in test [1] was 100% (inactive). In addition, the GFP response vs DMSO in test [2] is 104% (inactive); in test [4], 103% (inactive). Further, the percent response of DMSO control in test [3] was 97.8% (inactive). Besides, the GFP response, % of DMSO in [5] was 101% (inactive). In [6], this compound came in with a double positive events of 61.5%. The vesicle binding response in test [6] was 195% (inactive). The inhibition in [7] is -6.68% (inactive); in [11], -2.48% (inactive); in test [15], 3% (inactive). Further, the superoxide response (% of plate) in [8] was 102% (inactive). Further, the aptamer binding inhibition in test [9] is 3% (inactive). In addition, the response in test [10] is 5.92% (inactive); in test [12], 17.1% (active). Further, the binding (% of control) in [13] is 99.5% (inactive). In addition, the efflux inhibition (fraction of control) in test [14] was -0.04 (inactive). For the same compound, the differentiation response in [16] was 12.9% (inactive).

Source of the values: PubChem BioAssay.
